Measurements reported in PubChem BioAssay (NCI).
The panel holds about 79,000 compounds, 15% with a hit somewhere; the sample as a whole holds those more often. Active and inactive are the calls of the source. No stated cut-off is given here; in the data, active means growth inhibition above about 70%; inactive means the rest.

What was measured:
[1] = NCI Yeast Anticancer Drug Screen. Data for the rad52 strain (AID 147);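 further: 0% = growth of vehicle-treated control cultures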; conditions: S. cerevisiae rad52 mutant growth inhibition, active compounds read high
Procedure, shortened: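 Growth of repair-deficient yeast cells was compared between compound-treated and vehicle-treated cultures to give percent inhibition.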

[2] = NCI Yeast Anticancer Drug Screen. Data for the wt1 strain (AID 149);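 further: 0% = growth of vehicle-treated wt1 cultures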; conditions: S. cerevisiae wt1 strain (SPY 50644) growth inhibition, active compounds read high
Procedure, shortened: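 Compounds are added to wt1 yeast cultures. Growth is then measured. Inhibition is expressed relative to vehicle-treated controls.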

[3] = NCI Yeast Anticancer Drug Screen. Data for the rad50EPP+ strain (AID 151);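 further: 0% = growth of vehicle-treated control cultures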; conditions: S. cerevisiae rad50 mutant strain, active compounds read high
Procedure, shortened: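 Measured: growth inhibition of rad50EPP+ yeast. Reference: vehicle-treated controls. Screen uses strains with defined genetic alterations in DNA damage repair or cell cycle control.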

[4] = NCI Yeast Anticancer Drug Screen. Data for the mgt1 strain (AID 153); conditions: S. cerevisiae mgt1 mutant growth inhibition, active compounds read high
Procedure, shortened: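 Compounds were applied to mgt1 mutant yeast, and growth was then compared against vehicle-treated control cultures to give percent inhibition.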

[5] = NCI Yeast Anticancer Drug Screen. Data for the rad50 strain (AID 155);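 further: 0% = growth of vehicle-only cultures of the same strain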; conditions: S. cerevisiae rad50 strain growth inhibition, active compounds read high
Procedure, shortened: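 Inhibition values express reduced yeast growth in compound-treated cultures relative to vehicle-treated controls.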

[6] = NCI Yeast Anticancer Drug Screen. Data for the mec2-1 strain (AID 157); conditions: S. cerevisiae mec2-1 strain, active compounds read high
Procedure, shortened: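 Compounds were applied to mec2-1 yeast cells. Their growth was then compared with that of vehicle-treated cultures to give growth inhibition.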

[7] = NCI Yeast Anticancer Drug Screen. Data for the rad14 strain (AID 159);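 further: 0% = growth of vehicle-treated control cultures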; conditions: S. cerevisiae rad14 strain growth inhibition, active compounds read high
Procedure, shortened: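 A mutant yeast strain defective in DNA damage repair is treated with compound; inhibition of its growth is scored against untreated, vehicle-exposed cultures.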

[8] = NCI Yeast Anticancer Drug Screen. Data for the sgs1 mgt1 strain (AID 161);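 further: 0% = growth of cultures given vehicle only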; conditions: S. cerevisiae sgs1 mgt1 strain, active compounds read high
Procedure, shortened: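 Growth of a repair-deficient yeast mutant was monitored after compound treatment and expressed as inhibition relative to vehicle-treated cultures.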

[9] = NCI Yeast Anticancer Drug Screen. Data for the CLN2oe strain (AID 163);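 further: 0% = growth of vehicle-only control cultures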; conditions: S. cerevisiae CLN2oe strain, active compounds read high
Procedure, shortened: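 Cells of an engineered yeast line with disturbed cell-cycle regulation are treated with compound. Inhibition of growth is then calculated relative to the vehicle-treated reference.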

[10] = NCI Yeast Anticancer Drug Screen. Data for the cln2 rad14 strain (AID 165);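 further: 0% = growth equal to vehicle treated cultures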; conditions: S. cerevisiae cln2 rad14 strain, active compounds read high
Procedure, shortened: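 Strain: cln2 rad14 yeast, altered in cell cycle control and DNA damage repair. Read-out: growth inhibition vs vehicle.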

[11] = NCI Yeast Anticancer Drug Screen. Data for the bub3 strain (AID 167); conditions: S. cerevisiae bub3 mutant strain, active compounds read high
Procedure, shortened: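 Steps: expose the mutant yeast strain to compound; grow alongside vehicle-treated cultures; measure growth; express inhibition against the vehicle cultures.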

[12] = NCI Yeast Anticancer Drug Screen. Data for the wt2 strain (AID 169);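 further: 0% = growth of vehicle-treated yeast cultures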; conditions: S. cerevisiae wt2 strain growth inhibition, active compounds read high
Procedure, shortened: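 Growth of compound-treated yeast is measured and expressed as inhibition relative to vehicle-only controls.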

[13] = NCI Yeast Anticancer Drug Screen. Data for the mlh1 strain (AID 171);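 further: 0% = growth of vehicle-treated control cultures of the same strain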; conditions: S. cerevisiae mlh1 strain growth inhibition, active compounds read high
Procedure, shortened: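 Test agents were incubated with yeast bearing a defined DNA damage repair or cell cycle control alteration; values are growth inhibition normalised to vehicle-treated cultures.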

[14] = NCI Yeast Anticancer Drug Screen. Data for the sgs1 strain (AID 173);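 further: 0% = growth of vehicle-only control cultures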; conditions: S. cerevisiae sgs1 mutant, active compounds read high
Procedure, shortened: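 Strain with an altered DNA repair or cell cycle pathway exposed to compound. Growth then measured. Value = inhibition versus vehicle control.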

[15] = NCI Yeast Anticancer Drug Screen. Data for the mlh1 rad18 strain (AID 175); conditions: S. cerevisiae mlh1 rad18 strain growth inhibition, active compounds read high
Procedure, shortened: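 A repair-deficient yeast strain is exposed to test compound, and growth is scored relative to vehicle-treated controls.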

[16] = NCI Yeast Anticancer Drug Screen. Data for the rad18 strain (AID 177); conditions: S. cerevisiae rad18 mutant growth inhibition, active compounds read high
Procedure, shortened: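 DNA-repair-defective yeast; compound treatment; growth inhibition scored against vehicle.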

[17] = at 5.0 µM (retest, dose inferred, filed as 0.5)
[18] = at 50.0 µM (retest, dose inferred, filed as 5.0)

Measured: growth inhibition

COC(=O)c1cc(-c2ccc(C)cc2)[nH]c(=O)c1C#N
active: [5]; at 50.0 µM 86.5% | [8]; at 50.0 µM 84.3% | [15]; at 50.0 µM 90.2%
inactive: [1]; at 1.2 µM -2% | [1]; at 3.7 µM 0% | [1]; at 11.0 µM 1% | [1]; at 33.0 µM -1% | [1]; at 100.0 µM -4% | [2]; at 1.2 µM -2% | [2]; at 3.7 µM -1% | [2]; at 11.0 µM -1% | [2]; at 33.0 µM -1% | [2]; at 100.0 µM 0% | [3]; at 1.2 µM -5% | [3]; at 3.7 µM -4% | [3]; at 11.0 µM -5% | [3]; at 33.0 µM -6% | [3]; at 100.0 µM -4% | [4]; at 1.2 µM 0% | [4]; at 3.7 µM 0% | [4]; at 11.0 µM 0% | [4]; at 33.0 µM -1% | [4]; at 100.0 µM 0% | [5]; at 1.2 µM -1% | [5]; at 3.7 µM -2% | [5]; [17] -5% | [5]; at 11.0 µM 0% | [5]; at 33.0 µM -4% | [5]; [18] 9% | [5]; at 100.0 µM -2% | [6]; at 1.2 µM 0% | [6]; at 3.7 µM 0% | [6]; [17] 11% | [6]; at 11.0 µM -2% | [6]; at 33.0 µM -1% | [6]; [18] 24% | [6]; at 50.0 µM 56.9% | [6]; at 100.0 µM 10% | [7]; at 1.2 µM 1% | [7]; at 3.7 µM -6% | [7]; at 11.0 µM -6% | [7]; at 33.0 µM -19% | [7]; at 100.0 µM -11% | [8]; [17] -4% | [8]; [18] 20% | [9]; at 1.2 µM -3% | [9]; at 3.7 µM 1% | [9]; at 11.0 µM -1% | [9]; at 33.0 µM 3% | [9]; at 100.0 µM 4% | [10]; [17] 30% | [10]; [18] 43% | [10]; at 50.0 µM 66% | [11]; at 1.2 µM -8% | [11]; at 3.7 µM -6% | [11]; [17] 33% | [11]; at 11.0 µM 6% | [11]; at 33.0 µM -2% | [11]; [18] 16% | [11]; at 50.0 µM 52.6% | [11]; at 100.0 µM -7% | [12]; at 1.2 µM -2% | [12]; at 3.7 µM 0% | [12]; at 11.0 µM -2% | [12]; at 33.0 µM -2% | [12]; at 100.0 µM -2% | [13]; at 1.2 µM -6% | [13]; at 3.7 µM -2% | [13]; at 11.0 µM 0% | [13]; at 33.0 µM 0% | [13]; at 100.0 µM -21% | [14]; at 1.2 µM -4% | [14]; at 3.7 µM -1% | [14]; at 11.0 µM -1% | [14]; at 33.0 µM -2% | [14]; at 100.0 µM -4% | [15]; [17] 0% | [15]; [18] -1% | [16]; at 1.2 µM -17% | [16]; at 3.7 µM -11% | [16]; at 11.0 µM -16% | [16]; at 33.0 µM -11% | [16]; at 100.0 µM -18%

O=C1CSc2cc([N+](=O)[O-])ccc2N1
inactive: [1]; at 1.2 µM 10% | [1]; at 3.7 µM 6% | [1]; at 11.0 µM 9% | [1]; at 33.0 µM 16% | [1]; at 100.0 µM 15% | [2]; at 1.2 µM 4% | [2]; at 3.7 µM 12% | [2]; at 11.0 µM 5% | [2]; at 33.0 µM 18% | [2]; at 100.0 µM -20% | [3]; at 1.2 µM -9% | [3]; at 3.7 µM 3% | [3]; at 11.0 µM -4% | [3]; at 33.0 µM 3% | [3]; at 100.0 µM -6% | [4]; at 1.2 µM 0% | [4]; at 3.7 µM 3% | [4]; at 11.0 µM -3% | [4]; at 33.0 µM -8% | [4]; at 100.0 µM 3% | [5]; at 1.2 µM -20% | [5]; at 3.7 µM -6% | [5]; [17] -1% | [5]; at 11.0 µM -22% | [5]; at 33.0 µM -18% | [5]; [18] -14% | [5]; at 50.0 µM 21.1% | [5]; at 100.0 µM -17% | [6]; at 1.2 µM -4% | [6]; at 3.7 µM -5% | [6]; [17] -31% | [6]; at 11.0 µM -10% | [6]; at 33.0 µM -21% | [6]; [18] -12% | [6]; at 50.0 µM -18.1% | [6]; at 100.0 µM -22% | [7]; at 1.2 µM -16% | [7]; at 3.7 µM -7% | [7]; at 11.0 µM -6% | [7]; at 33.0 µM -10% | [7]; at 100.0 µM -11% | [8]; [17] -14% | [8]; [18] -14% | [8]; at 50.0 µM -11% | [9]; at 1.2 µM -3% | [9]; at 3.7 µM -14% | [9]; at 11.0 µM -8% | [9]; at 33.0 µM -19% | [9]; at 100.0 µM -13% | [10]; [17] 23% | [10]; [18] 27% | [10]; at 50.0 µM 22.4% | [11]; at 1.2 µM 8% | [11]; at 3.7 µM 9% | [11]; [17] 0% | [11]; at 11.0 µM 23% | [12]; at 1.2 µM 19% | [12]; at 3.7 µM 23% | [12]; at 11.0 µM 14% | [12]; at 33.0 µM 21% | [12]; at 100.0 µM 4% | [13]; at 1.2 µM 18% | [13]; at 3.7 µM 5% | [13]; at 11.0 µM 6% | [13]; at 33.0 µM 0% | [13]; at 100.0 µM -22% | [14]; at 1.2 µM 19% | [14]; at 3.7 µM 19% | [14]; at 11.0 µM 17% | [14]; at 33.0 µM 36% | [14]; at 100.0 µM 11% | [15]; [17] -15% | [15]; [18] -2% | [15]; at 50.0 µM -5.25% | [16]; at 1.2 µM 0% | [16]; at 3.7 µM -18% | [16]; at 11.0 µM -3% | [16]; at 33.0 µM -2% | [16]; at 100.0 µM -13%
active: [11]; at 33.0 µM 74% | [11]; [18] 79% | [11]; at 50.0 µM 70.2% | [11]; at 100.0 µM 91%

COc1ccc(NC(=S)N/N=C(\c2ccccc2)c2ccccn2)cc1
active: [1]; at 100.0 µM 96% | [2]; at 100.0 µM 95% | [4]; at 100.0 µM 95% | [5]; [18] 89% | [5]; at 100.0 µM 95%
inactive: [1]; at 1.2 µM -3% | [1]; at 3.7 µM -3% | [1]; at 11.0 µM -3% | [1]; at 33.0 µM 59% | [2]; at 1.2 µM -4% | [2]; at 3.7 µM -3% | [2]; at 11.0 µM -3% | [2]; at 33.0 µM 50% | [3]; at 1.2 µM 0% | [3]; at 3.7 µM 4% | [3]; at 11.0 µM 5% | [3]; at 33.0 µM 3% | [3]; at 100.0 µM 55% | [4]; at 1.2 µM -1% | [4]; at 3.7 µM -6% | [4]; at 11.0 µM 8% | [4]; at 33.0 µM 52% | [5]; at 1.2 µM 0% | [5]; at 3.7 µM 1% | [5]; [17] 12% | [5]; at 11.0 µM -34% | [5]; at 33.0 µM 59% | [5]; at 50.0 µM 68.1% | [6]; at 1.2 µM 0% | [6]; at 3.7 µM -7%
